Pf apPOL block: Pf-apPOL DNA polymerase inhibition. Recombinant Pf-apPOL, molecular beacon fluorescence, 1.5 h. inhibition, % at 10 µM. 0.25% of 210,000 active. AID 1794808
mHTT CaM bind: mHTT-calmodulin interaction abrogation; inhibition, % at 15 µM; 3.6% of 190,000 active; AlphaScreen His-mHTT/GST-CaM binding, luminescence; P42858
Target sequence (P42858 whole entry, looked up, change not shown): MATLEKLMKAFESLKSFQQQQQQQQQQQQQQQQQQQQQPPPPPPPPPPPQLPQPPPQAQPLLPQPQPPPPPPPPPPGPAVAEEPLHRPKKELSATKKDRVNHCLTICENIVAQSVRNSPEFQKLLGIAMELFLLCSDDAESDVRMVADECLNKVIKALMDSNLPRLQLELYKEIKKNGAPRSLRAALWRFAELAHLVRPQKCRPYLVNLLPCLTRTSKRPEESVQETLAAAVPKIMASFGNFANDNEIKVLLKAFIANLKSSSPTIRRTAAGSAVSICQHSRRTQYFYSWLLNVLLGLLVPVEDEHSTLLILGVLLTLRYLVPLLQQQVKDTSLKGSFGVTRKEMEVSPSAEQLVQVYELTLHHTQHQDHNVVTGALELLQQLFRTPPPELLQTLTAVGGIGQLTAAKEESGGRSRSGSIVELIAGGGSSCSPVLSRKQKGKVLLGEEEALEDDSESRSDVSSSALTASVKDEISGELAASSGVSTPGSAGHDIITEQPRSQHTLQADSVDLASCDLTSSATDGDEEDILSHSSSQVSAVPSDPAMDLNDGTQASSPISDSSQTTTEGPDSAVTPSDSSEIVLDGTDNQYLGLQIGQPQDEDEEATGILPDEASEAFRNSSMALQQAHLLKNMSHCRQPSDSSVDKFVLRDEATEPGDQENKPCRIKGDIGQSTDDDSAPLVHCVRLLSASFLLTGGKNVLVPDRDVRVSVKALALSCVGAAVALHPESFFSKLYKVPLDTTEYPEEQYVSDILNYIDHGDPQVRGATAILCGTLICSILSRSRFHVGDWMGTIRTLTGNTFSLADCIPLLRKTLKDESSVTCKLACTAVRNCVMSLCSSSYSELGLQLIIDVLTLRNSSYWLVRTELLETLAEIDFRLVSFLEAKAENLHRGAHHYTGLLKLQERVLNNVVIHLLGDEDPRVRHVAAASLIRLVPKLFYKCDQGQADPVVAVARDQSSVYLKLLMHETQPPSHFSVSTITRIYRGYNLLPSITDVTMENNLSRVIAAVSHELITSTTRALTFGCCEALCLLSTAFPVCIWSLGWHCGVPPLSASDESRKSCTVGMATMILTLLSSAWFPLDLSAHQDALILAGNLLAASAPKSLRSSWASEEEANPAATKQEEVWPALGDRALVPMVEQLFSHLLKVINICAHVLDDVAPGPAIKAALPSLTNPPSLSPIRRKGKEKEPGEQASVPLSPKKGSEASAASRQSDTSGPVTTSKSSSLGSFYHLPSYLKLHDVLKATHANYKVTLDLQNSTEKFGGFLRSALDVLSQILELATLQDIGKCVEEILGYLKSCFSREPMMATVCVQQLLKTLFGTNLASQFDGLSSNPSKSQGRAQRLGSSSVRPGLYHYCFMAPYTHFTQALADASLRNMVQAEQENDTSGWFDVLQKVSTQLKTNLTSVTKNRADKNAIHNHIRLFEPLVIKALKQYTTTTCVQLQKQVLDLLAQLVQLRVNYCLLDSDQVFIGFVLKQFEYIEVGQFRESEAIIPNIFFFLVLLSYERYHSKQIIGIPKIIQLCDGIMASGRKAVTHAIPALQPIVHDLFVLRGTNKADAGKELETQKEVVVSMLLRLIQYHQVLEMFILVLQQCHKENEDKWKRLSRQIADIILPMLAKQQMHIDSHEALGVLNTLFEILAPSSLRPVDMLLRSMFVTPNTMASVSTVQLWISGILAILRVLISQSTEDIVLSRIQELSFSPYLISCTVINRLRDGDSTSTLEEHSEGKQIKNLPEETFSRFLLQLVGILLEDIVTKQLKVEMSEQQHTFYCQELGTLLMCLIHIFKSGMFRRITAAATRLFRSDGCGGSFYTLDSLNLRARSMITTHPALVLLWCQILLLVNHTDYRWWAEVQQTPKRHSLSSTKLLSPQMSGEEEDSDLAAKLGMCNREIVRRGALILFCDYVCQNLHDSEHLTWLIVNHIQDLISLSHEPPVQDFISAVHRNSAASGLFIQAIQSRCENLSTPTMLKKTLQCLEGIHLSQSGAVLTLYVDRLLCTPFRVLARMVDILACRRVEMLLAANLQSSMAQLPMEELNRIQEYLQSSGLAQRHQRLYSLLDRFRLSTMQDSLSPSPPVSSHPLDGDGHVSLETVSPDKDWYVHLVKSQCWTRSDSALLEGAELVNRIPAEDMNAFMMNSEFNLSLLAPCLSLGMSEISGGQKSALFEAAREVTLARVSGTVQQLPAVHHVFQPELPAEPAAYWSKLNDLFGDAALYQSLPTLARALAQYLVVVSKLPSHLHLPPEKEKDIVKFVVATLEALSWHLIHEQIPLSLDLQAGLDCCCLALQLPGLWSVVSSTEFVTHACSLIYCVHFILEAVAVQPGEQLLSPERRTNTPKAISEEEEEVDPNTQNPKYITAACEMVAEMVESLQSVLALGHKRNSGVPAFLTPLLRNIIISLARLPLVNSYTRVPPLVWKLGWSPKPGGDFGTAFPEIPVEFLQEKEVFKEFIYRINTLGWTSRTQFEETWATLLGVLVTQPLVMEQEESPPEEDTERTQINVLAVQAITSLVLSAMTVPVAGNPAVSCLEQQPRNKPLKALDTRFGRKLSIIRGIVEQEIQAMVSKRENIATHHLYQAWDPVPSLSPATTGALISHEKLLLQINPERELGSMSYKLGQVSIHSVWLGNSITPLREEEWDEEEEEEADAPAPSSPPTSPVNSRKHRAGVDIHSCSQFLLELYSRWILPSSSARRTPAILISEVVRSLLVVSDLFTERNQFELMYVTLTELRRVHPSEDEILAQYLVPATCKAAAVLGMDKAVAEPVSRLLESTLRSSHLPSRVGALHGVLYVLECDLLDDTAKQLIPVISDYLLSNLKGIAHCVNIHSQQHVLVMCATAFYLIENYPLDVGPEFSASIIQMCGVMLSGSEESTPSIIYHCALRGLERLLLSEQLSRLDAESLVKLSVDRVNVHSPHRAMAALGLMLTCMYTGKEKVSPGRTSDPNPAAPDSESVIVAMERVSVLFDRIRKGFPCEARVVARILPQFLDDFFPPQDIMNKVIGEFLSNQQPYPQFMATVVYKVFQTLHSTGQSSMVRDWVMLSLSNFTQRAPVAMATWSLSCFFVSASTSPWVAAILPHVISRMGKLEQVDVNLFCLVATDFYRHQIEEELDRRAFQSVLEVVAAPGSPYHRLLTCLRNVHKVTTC
Hits are given with their value. Hits are enriched below; roughly 3.5% of the tested compounds scored in any of these assays. No stated cut-off is given here; in the data, active means inhibition above about 50%; inactive means the rest.

Screening Cc1cc(NCc2ccc([N+](=O)[O-])cc2)ccc1Br returned Pf apPOL block inactive and mHTT CaM bind 58.
Screening Cc1ccc(-c2csc3ncnc(Nc4ccc(N5CCOCC5)cc4)c23)cc1 returned Pf apPOL block inactive and mHTT CaM bind 60.
CC1(C)C2CCC1(C)C(OCC(O)CN1CCN(c3cccc(Cl)c3)CC1)C2 (stereo unspecified) was read as Pf apPOL block inactive and mHTT CaM bind 99.
For O=C(CCc1ccccc1)NC(c1cccs1)c1cc(Cl)c2cccnc2c1O (stereo unspecified) the results were Pf apPOL block inactive and mHTT CaM bind inactive.
Screening O=[N+]([O-])c1cccc(CNc2ccc3c(c2)CCC3)c1 returned Pf apPOL block inactive and mHTT CaM bind 89.
For N=c1ccn2c(n1)OC1[C@@H](O)[C@@H](CO)O[C@H]12 (stereo partly specified) the results were Pf apPOL block inactive.
`O=C(Nc1ccccn1)NC1CCCCC1` gave Pf apPOL block inactive and mHTT CaM bind inactive.
For COc1ccc(CCNC(=O)Cc2nn(C)c(=O)c3ccccc23)cc1OC the results were Pf apPOL block inactive and mHTT CaM bind inactive.
`O=C(Nc1nc2ccc([N+](=O)[O-])cc2s1)c1ccc(S(=O)(=O)N2CCCC2)cc1` gave Pf apPOL block inactive and mHTT CaM bind inactive.
Screening O=C(Nc1cccc(-c2ccc(N3CCCC3)nn2)c1)c1cc(-c2cccs2)[nH]n1 returned Pf apPOL block inactive and mHTT CaM bind 99.
For Cc1ccccc1CC(=O)N1CCN(c2cc(-c3cccnc3)[nH]n2)CC1 the results were Pf apPOL block inactive and mHTT CaM bind inactive.
`CCCCN(CC)C(=O)Cc1cccs1` gave Pf apPOL block inactive and mHTT CaM bind inactive.
For O=C(COc1ccccc1)Nc1ccc2c(c1)OCC1CCCN21 (stereo unspecified) the results were Pf apPOL block inactive.
Screening O=C(Cn1cnc2scc(-c3ccccc3)c2c1=O)NCc1ccco1 returned Pf apPOL block inactive and mHTT CaM bind inactive.
Screening Cc1ccc(C)c(CN2C(=O)NC3(CCN(C(=O)Cc4ccccc4Cl)CC3)C2=O)c1 returned Pf apPOL block inactive and mHTT CaM bind inactive.
Screening Cc1noc(C)c1CCC(=O)Nc1cccc(-c2ccc(N3CCCC3)nn2)c1 returned Pf apPOL block inactive and mHTT CaM bind inactive.
For Cc1ccc(N(C)C(=O)C2CCN(c3ncnc4c3nc3n4CCCCC3)CC2)cc1C the results were Pf apPOL block inactive and mHTT CaM bind 56.
For O=C1C(=O)N(Cc2ccc(Cl)c(Cl)c2)c2ccccc21 the results were Pf apPOL block inactive and mHTT CaM bind 93.0.
O=C(Nc1nc2c(s1)CN(C(=O)c1cc(C3CC3)on1)CC2)c1ccco1 was read as Pf apPOL block inactive and mHTT CaM bind inactive.
Screening O=C(Nc1ccc(I)cc1Cl)c1ncn[nH]1 returned Pf apPOL block inactive and mHTT CaM bind 96.1.
For COc1ccc(C2CC(O)(c3ccccc3)Oc3c(C)ccc(C(C)C)c32)cc1 (stereo unspecified) the results were Pf apPOL block inactive and mHTT CaM bind 55.
`O=C1S/C(=C\c2ccc(F)cc2)C(=O)N1CNc1ccccc1` gave Pf apPOL block inactive and mHTT CaM bind 57.
For NS(=O)(=O)c1ccc(CCNC(=O)Cc2ccc(Br)cc2)cc1 the results were Pf apPOL block inactive and mHTT CaM bind inactive.
CC(=O)c1ccc(N2CC(C)OC(C)C2)c([N+](=O)[O-])c1 (stereo unspecified) was read as Pf apPOL block inactive.
For Cc1nc2c(C(=O)NCc3ccccc3)cnn2c(C)c1Cc1ccccc1F the results were Pf apPOL block inactive and mHTT CaM bind inactive.
CCCc1nc(C)c2c(n1)N(Cc1cccnc1)C(=O)CC2 was read as Pf apPOL block inactive and mHTT CaM bind inactive.
COc1ccc(-c2cn3c(n2)N(C(=O)Cc2cccs2)CCC3)cc1 was read as Pf apPOL block inactive and mHTT CaM bind inactive.
Screening COc1ccc(N=C2C(=O)Nc3ccc(Br)cc32)cc1 returned Pf apPOL block inactive and mHTT CaM bind inactive.
For COc1ccc(C(NC(=O)c2ccccc2F)c2ccc(OC)cc2)cc1 the results were Pf apPOL block inactive and mHTT CaM bind inactive.
CCN(CC)C(=O)CC[C@H]1CC[C@]2(CCCN(C(=O)c3ccno3)C2)O1 was read as Pf apPOL block inactive and mHTT CaM bind inactive.
Cc1nn(C(=O)C2C3CCC(O3)C2C(=O)O)c(C)c1Br (stereo unspecified) was read as Pf apPOL block inactive and mHTT CaM bind inactive.
Screening Cc1ccc(NC(=O)Cc2nc(-c3ccccc3)n[nH]2)c(C)c1 returned Pf apPOL block inactive and mHTT CaM bind inactive.
Screening O=C(CSc1nnc(-c2ccco2)c(-c2ccco2)n1)N1CCc2ccccc2C1 returned Pf apPOL block inactive and mHTT CaM bind 93.0.
`COc1ccc(N2CCC(CNS(=O)(=O)c3cccc(C(F)(F)F)c3)C2)cc1` (stereo unspecified) gave Pf apPOL block inactive and mHTT CaM bind 73.0.
`Cc1ccc(-c2nnc(SCC(=O)c3ccc([N+](=O)[O-])cc3)o2)cc1` gave Pf apPOL block inactive and mHTT CaM bind inactive.
For O=[N+]([O-])c1ccc(CNc2ccc(F)c(F)c2)cc1 the results were Pf apPOL block inactive and mHTT CaM bind inactive.
CC(C)CN1CCN(C(=O)c2cc3cn(C(C)C)cc3s2)CC1 was read as Pf apPOL block inactive and mHTT CaM bind inactive.
Screening CSc1cccc(NC(=O)N2CCC3(CC2)Nc2cc(F)ccc2-n2cccc23)c1 returned Pf apPOL block inactive and mHTT CaM bind inactive.
CC(C)OCCCNC(=O)CCS(=O)(=O)Cc1ccccc1Cl was read as Pf apPOL block inactive and mHTT CaM bind inactive.
For N#Cc1cccc(NC(=O)c2ccncc2)c1 the results were Pf apPOL block inactive.
CN(C)Cc1c(O)ccc2c(=O)c(-c3ccccc3)c(C(F)(F)F)oc12 was read as Pf apPOL block inactive and mHTT CaM bind inactive.
For COc1ccc(C(NC(C)=O)c2cc([N+](=O)[O-])c3cccnc3c2O)cc1 (stereo unspecified) the results were Pf apPOL block inactive and mHTT CaM bind 100.
O=C1Nc2ccc(Br)cc2/C1=C/c1ccc(Cl)cc1 was read as Pf apPOL block inactive and mHTT CaM bind inactive.
Screening CCCc1nc2oc3c(-c4ccccc4)c(C(=O)O)c(C)nc3c2c2c1COC(C)(C)C2 returned Pf apPOL block inactive and mHTT CaM bind inactive.
For O=C1C2CCC(C2)[C@@H]2CCCCN12 (stereo partly specified) the results were Pf apPOL block inactive and mHTT CaM bind inactive.
For COC(=O)c1cccc(C(=O)Nc2ccc(Cl)cc2C)n1 the results were Pf apPOL block inactive and mHTT CaM bind inactive.
For O=C(Nc1cc(F)c(F)cc1Cl)N1CCN(c2ccc([N+](=O)[O-])cc2)CC1 the results were Pf apPOL block inactive and mHTT CaM bind inactive.
CC(C)CC1C(=O)N(Cc2cn(Cc3ccco3)nn2)CCS(=O)(=O)N1Cc1ccc(-c2ccccc2)cc1 (stereo unspecified) was read as Pf apPOL block inactive and mHTT CaM bind 68.
`Cc1cccc(NC(=O)N2CCC(N3CCN(Cc4ccccc4)C3=O)CC2)c1C` gave Pf apPOL block inactive and mHTT CaM bind 100.
Cc1nc(CCNC(=O)C2CCN(C(=O)c3cccc(Cl)c3)CC2)cs1 was read as Pf apPOL block inactive and mHTT CaM bind inactive.
`CC1=C(C(=O)Nc2cccc(C(F)(F)F)c2)C2(CCCCCC2)OC1=O` gave Pf apPOL block inactive and mHTT CaM bind 98.
`COc1ccc(CCNC(=O)C2CC(=O)N(c3ccc(C)c(Cl)c3)C2)cc1OC` (stereo unspecified) gave Pf apPOL block inactive and mHTT CaM bind inactive.

Assay outcomes (PubChem)
